# Whole data set: some 33,000 sequences, median “E-score (-0.5 to 0.5)” near -0.032, cut for the highest 2% near 0.36. The sample holds the highest values, similar sequences and a random draw of the others, so the mix is not that of the screen.
# Target: T1, Sko1 (UniProt Q02100)
# T1 sequence: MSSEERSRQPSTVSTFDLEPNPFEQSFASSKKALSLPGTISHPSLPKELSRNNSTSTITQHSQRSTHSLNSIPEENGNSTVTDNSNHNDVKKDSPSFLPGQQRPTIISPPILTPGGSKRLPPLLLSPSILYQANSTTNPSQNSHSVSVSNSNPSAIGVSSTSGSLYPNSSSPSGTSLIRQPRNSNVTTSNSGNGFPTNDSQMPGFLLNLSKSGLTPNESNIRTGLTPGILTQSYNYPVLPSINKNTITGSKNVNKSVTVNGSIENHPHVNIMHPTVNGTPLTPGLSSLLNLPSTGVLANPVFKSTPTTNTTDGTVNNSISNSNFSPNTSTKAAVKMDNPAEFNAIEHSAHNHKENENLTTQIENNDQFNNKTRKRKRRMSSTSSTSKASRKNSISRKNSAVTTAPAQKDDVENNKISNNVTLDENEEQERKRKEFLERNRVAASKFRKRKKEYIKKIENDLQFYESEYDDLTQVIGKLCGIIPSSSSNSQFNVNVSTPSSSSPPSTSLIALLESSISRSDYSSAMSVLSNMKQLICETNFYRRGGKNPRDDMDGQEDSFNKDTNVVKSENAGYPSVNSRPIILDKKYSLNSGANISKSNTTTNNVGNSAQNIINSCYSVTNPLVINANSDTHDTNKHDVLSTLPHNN
# Assay: PBM E-score (8-mer binding enrichment) (E-score (-0.5 to 0.5)); higher = stronger / more preferred TF binding
# Settings: protein concentration: 200 nM; construct: GST-full length
# Method in brief: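 The E-score, a modified Wilcoxon-Mann-Whitney statistic, was computed by the Universal PBM Analysis Suite for every ungapped eight-base word pooled with its reverse complement. Scans behind it were normalised with masliner after bound GST-tagged yeast transcription factors were detected with fluorescent anti-GST. The proteins, at about 100-200 nM, had been applied to universal all-10-mer Agilent arrays made double-stranded by primer extension.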
row,Sequence,PBM E-score
1,TGACGCAA,0.483
2,CGTGCGAC,0.0911
3,AATGAGGT,0.324
4,GGCGTACC,-0.0685
5,AAGACGGA,-0.0952
6,AAGATCGT,0.0795
7,CCGCAATA,0.0923
8,ACAAACCA,-0.0895
9,GAAAGTGC,-0.11
10,CAAACGTC,0.329
11,TAGTATCA,0.187
12,CAAGGTCA,-0.144
13,ACGTAGCA,0.412
14,TCGTATCA,0.241
15,GGATCACC,-0.181
16,CCGTAGCG,-0.239
17,CGCGTATC,0.232
18,AAACCTTG,0.0199
19,GGGACAAA,-0.0851
20,ACGTAACG,0.469
21,CTTCCTTC,-0.284
22,GACGTCGA,0.364
23,CAGCGAGG,-0.233
24,AGCGTATA,0.15
25,CTGCCCGC,-0.0733

row,Sequence,PBM E-score
1,CACACGCC,0.0149
2,GCCAGTGA,-0.0654
3,CAAGTCTA,-0.0923
4,ATCCGTAC,0.151
5,GGCACGGA,-0.233
6,AATGCGTG,0.214
7,AGGAACAT,0.176
8,CGTTATGA,0.267
9,AACCGCCC,-0.295
10,CGTAATAG,0.435
11,CATTTAAA,0.178
12,CACGCATA,0.0358
13,AGTGACGA,0.419
14,GGACCTCA,-0.0759
15,ACTTAGAG,-0.0119
16,CCACGTTC,0.0509
17,ACACTCCT,-0.189
18,AGTAAGAG,-0.117
19,AAATTCGT,0.339
20,CAGGTTTC,-0.0189
21,GTCATCAC,0.368
22,ATCACCAA,0.0298
23,ATGTAATA,0.376
24,AATGACAG,0.0139
25,AGGACGCA,-0.117

row,Sequence,PBM E-score
1,AACGTCAA,0.424
2,CGACGACA,0.0871
3,GCGATTAC,0.144
4,TGTCGTAA,0.412
5,ATACGCCC,-0.0909
6,TACGGTGA,0.0938
7,CGTCATTC,0.482
8,AGTCACTC,-0.0377
9,CGCTAAGA,0.0374
10,ACTTAAAA,0.241
11,CTCACTAA,0.118
12,GATACGAA,0.227
13,GAGTAAGA,0.0882
14,GCGTCAGC,0.209
15,GTCGATCA,-0.0654
16,CTTGCGGA,-0.261
17,ACTCTCAA,-0.00162
18,CGTAGTAG,0.309
19,CGACGTTC,-0.0745
20,AGCGTACG,0.214
21,GTAACGTA,0.421
22,CTCACGTC,0.278
23,CCATTGAG,0.00857
24,TGATTCAA,0.144
25,AACTCCAG,-0.205

row,Sequence,PBM E-score
1,GAAGTCGC,-0.139
2,ATCCGTCG,-0.197
3,CAATTACC,0.156
4,ACAAGTTG,-0.041
5,ACGTATCC,0.389
6,AAACGTCA,0.47
7,GCTATGAC,0.364
8,GATACGCA,0.351
9,ACCTGTCC,-0.267
10,AAGTGATC,0.112
11,ACGTGGCA,0.297
12,GTAATATA,0.374
13,GTGGCGTA,0.325
14,CGCCCTGC,-0.236
15,GCATCTCC,-0.341
16,ACGTACAG,0.415
17,GACGTAGA,0.42
18,ATGTCATA,0.41
19,ACGTCTTC,0.389
20,AACGACGT,0.411
21,ACACTAAT,0.119
22,AGGATGTG,-0.206
23,GCCGCTCC,-0.396
24,TATCTGGA,-0.215
25,ATGACGCA,0.492

row,Sequence,PBM E-score
1,AAAGCGGT,-0.0789
2,AAAACGTC,0.409
3,AATACGTG,0.458
4,ACGAGATA,0.207
5,ACAACGTC,0.368
6,AGCGACAG,-0.155
7,ACCATACT,-0.0266
8,ATCTGAGA,-0.0991
9,ATGTATAC,0.247
10,CCCCACGA,-0.128
11,GTAATTTA,0.366
12,GTCGCGTA,0.363
13,CTGCGTTA,0.0283
14,GCGTAACA,0.317
15,AGGTCAAT,0.0656
16,CCATGACG,0.475
17,CTGACGTA,0.489
18,GAAGCTTC,-0.375
19,GCACCTGC,-0.202
20,GGTCTCCA,-0.19
21,AACGTAAA,0.425
22,CCGTGTCG,-0.319
23,ATAATGAT,0.278
24,CCCTCATC,-0.29
25,TACGTCGA,0.422

row,Sequence,PBM E-score
1,TCCGTCGA,-0.0164
2,CGTAACTC,0.331
3,GCGCGTAA,0.336
4,AAATGACA,0.272
5,CGTAACAC,0.374
6,CTGCCATA,-0.0751
7,ACTAACAG,0.0358
8,GATTACGA,0.418
9,TAACGCAA,0.312
10,AGTAGTAC,0.173
11,ACCTGCAT,-0.13
12,CCGTCTGA,-0.224
13,ATTGCCAC,-0.11
14,CCCACGGC,-0.145
15,GCCACGCA,0.0845
16,AGCAGGGC,-0.225
17,TACGTATA,0.483
18,AAACGTTA,0.3
19,GTGCTTCA,0.0642
20,CCTACTAA,-0.18
21,ATAATAGC,0.0417
22,GCGGTTAA,-0.186
23,TGTATTAA,0.182
24,GGTATGAC,0.183
25,CACACATA,0.0532

row,Sequence,PBM E-score
1,AGTAACAG,-0.0766
2,ACGTGAAC,0.311
3,CATCATCA,0.361
4,ATGAATTC,0.0634
5,CCGTACCC,-0.335
6,CGTAGACA,0.264
7,ATCGTATA,0.197
8,ATACGAAA,0.346
9,GCGTTATA,0.194
10,ACTCGTCC,0.0764
11,CATACTCA,0.0384
12,CGCGACTA,-0.0528
13,GATAGAGA,-0.084
14,GGTCGTAA,0.249
15,CCGTGACA,-0.14
16,AAGTAAGC,0.0436
17,TCGTCACA,0.379
18,GTAATTAA,0.237
19,CGACCTTC,-0.189
20,CAAACCAG,-0.071
21,AATACGTC,0.464
22,TACACGAA,0.251
